A short description of assay [1]: ACEA_ER_80hr: ACEA Biosciences xCELLigence Real-Time Cell Analysis on Estrogen Receptor Agonism for Proliferation (AID 2282667; active = hit-call score of the fitted dose curve at least 0.9, where 1 is the maximum). Particulars: T47D proliferation, impedance (xCELLigence), 80 h. The method in brief:
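Estrogen-driven proliferation is captured as electrode impedance in T47D cells 80 h after compound addition. Test articles ran at 8 concentrations, 1:4 dilutions from 100 uM final, in two replicate plates.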

The nature of assay [2]: APR_HepG2_CellCycleArrest_24hr: Apredica 24-hour HepG2 Assay for Cell Cycle Arrest (AID 2282905).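 Note: cell cycle arrest scored as ratio of 2N to 4N nuclear DNA content.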 Particulars: imaging, actives raise or lower the signal. The essentials: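 After 24 h exposure at 0.39–200 uM in 0.5% DMSO, fixed cells received Hoechst 33342 staining. Imaging quantified per-nucleus DNA content; gain or loss fitted against DMSO controls.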
Assay [3] can be described thus: APR_HepG2_NuclearSize_24hr: Apredica 24-hour HepG2 Assay for Nuclear Size (AID 2282907). Conditions: high-content imaging, actives raise or lower the signal. The essentials:
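Nuclear size from Hoechst 33342-stained, formaldehyde-fixed HepG2 nuclei imaged by high-content microscopy, after 24 h dosing at ten concentrations from 0.39 to 200 uM in 0.5% DMSO; gain or loss relative to DMSO baseline.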

Assay [4] is described as follows: APR_HepG2_CellLoss_24hr: Apredica 24-hour HepG2 Assay for Cell Loss (AID 2282908).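 For AC50: fit in both directions so a hit may be cell loss or gain.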 Particulars: high-content imaging. The essentials:
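Nuclei stained with Hoechst 33342 after formaldehyde fixation (3.7%) were imaged at 20x to count cells. Exposure lasted 24 hr, at ten concentrations from 0.39 to 200 uM in duplicate, with 0.5% v/v DMSO. Fit bidirectional, relative to DMSO.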

Assay [5] is described as follows: APR_HepG2_MicrotubuleCSK_24hr: Apredica 24-hour HepG2 Assay for Microtubule CSK Stabilty (AID 2282909). Particulars: HepG2 microtubule cytoskeleton imaging, actives raise or lower the signal. The method in brief:
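Fixed HepG2 cells were stained for alpha-tubulin and imaged after 24 hr exposure to ten concentrations spanning 0.39–200 uM in 0.5% DMSO. Signal change was fitted in both directions relative to DMSO; taxol was the positive control.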

Assay [6] is described as follows: APR_HepG2_MitoticArrest_24hr: Apredica 24-hour HepG2 Assay for Mitotic Arrest (AID 2282910). Particulars: high-content imaging, actives raise or lower the signal. The essentials:
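HepG2, 24 hr dosing, 0.39–200 uM, 0.5% DMSO final. Formaldehyde-fixed, Triton-permeabilised, anti-phospho-histone H3 plus Hoechst. ArrayScan imaging at 20x; bidirectional fit vs DMSO baseline.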

The nature of assay [7]: APR_HepG2_MitoMembPot_24hr: Apredica 24-hour HepG2 Assay for Mitochondrial Membrane Potential (AID 2282911). Conditions: imaging, actives raise or lower the signal. The method in brief:
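Mitochondrial dye uptake (MitoTracker Red CMXRos, 250 nM, 30 min pre-fixation) in HepG2 after 24 hr compound exposure, 0.39–200 uM; ArrayScan images at 20x, activity fitted in both directions relative to DMSO.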

Assay [8] is described as follows: APR_HepG2_MitoMass_24hr: Apredica 24-hour HepG2 Assay for Mitochondrial Mass (AID 2282912). Particulars: high-content imaging, actives raise or lower the signal. The method in brief:
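Endpoint is MitoTracker Red CMXRos (250 nM, 30 min, pre-fixation) intensity from 20x high-content imaging, nuclei located by Hoechst. Human HepG2 cells received ten concentrations from 0.39 to 200 uM in 0.5% DMSO for 24 hr, duplicate wells. Bidirectional fit relative to DMSO.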

The nature of assay [9]: APR_HepG2_CellLoss_72hr: Apredica 72-hour HepG2 Assay for Cell Loss (AID 2282915). Conditions: high-content imaging. The essentials:
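HepG2 cells exposed 72 h to compound at 0.39–200 uM (10 concentrations, duplicate) in 0.5% DMSO. Fixed with 3.7% formaldehyde and Hoechst 33342-stained. Imaged at 20x; nuclear count gives cell number, fitted bidirectionally versus DMSO.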

Assay [10] can be described thus: APR_HepG2_P-H2AX_72hr: Apredica 72-hour HepG2 Assay for H2AX Phosphorylation (AID 2282916).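 Note: phospho-histone H2A.x immunostain intensity per cell marking DNA damage.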 Conditions: imaging, actives raise or lower the signal. The essentials:
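Phospho-histone H2A.x immunofluorescence, multiplexed with Hoechst and c-Jun, quantified by high-content imaging. Compounds applied to HepG2 for 72 h across ten concentrations (0.39–200 uM, 0.5% DMSO), in duplicate; DMSO baseline.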

The nature of assay [11]: APR_HepG2_MitoMembPot_72hr: Apredica 72-hour HepG2 Assay for Mitochondrial Membrane Potential (AID 2282917). Conditions: imaging, actives raise or lower the signal. The essentials: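 HepG2 cells dosed 72 hr with compound at 0.39–200 uM in duplicate, 0.5% v/v DMSO final. Mitochondria stained with 250 nM MitoTracker Red CMXRos for 30 min before formaldehyde fixation, imaged by high-content fluorescence; bidirectional fit versus DMSO.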

Assay [12] can be described thus: APR_HepG2_MitoticArrest_72hr: Apredica 72-hour HepG2 Assay for Mitotic Arrest (AID 2282918). Particulars: high-content imaging, actives raise or lower the signal. The method in brief: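 Using high-content imaging of fixed HepG2 cells, phospho-histone H3 signal was measured following a 72 hr incubation with ten-point compound dilutions up to 200 uM. DMSO served as the negative control and baseline for bidirectional curve fitting.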

Assay [13] is described as follows: APR_HepG2_MicrotubuleCSK_72hr: Apredica 72-hour HepG2 Assay for Microtubule CSK Stabilty (AID 2282919). Particulars: HepG2 microtubule cytoskeleton, high-content imaging, actives raise or lower the signal. The essentials:
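HepG2, 72 hr cmpd exposure, 0.39–200 uM (10 pts, duplicate), 0.5% DMSO. 3.7% formaldehyde fix, 0.5% Triton perm, anti-alpha-tubulin/Cy5 plus Hoechst. HCS fluorescence intensity; bidirectional fit vs DMSO baseline; taxol as positive control.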

Assay [14] in a line: APR_HepG2_P-H2AX_24hr: Apredica 24-hour HepG2 Assay for H2AX Phosphorylation (AID 2282920). Conditions: high-content imaging, actives raise or lower the signal. The essentials: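 Human HepG2 liver cells, treated 24 hr with test chemicals (0.39–200 uM, final DMSO 0.5% v/v), are fixed and co-stained for phospho-H2A.x and c-Jun with Hoechst. Imaged intensity is fitted in both directions against DMSO controls.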

A short description of assay [15]: APR_HepG2_StressKinase_72hr: Apredica 72-hour HepG2 Assay for Stress Kinase (AID 2282921). Particulars: HepG2 stress kinase (phospho-c-Jun) imaging, actives raise or lower the signal. The essentials:
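Stress kinase signal is phospho-c-Jun immunofluorescence (1:500 primary, Cy3 secondary) in fixed, permeabilized human HepG2 cells imaged at 20x. Exposure lasted 72 hr over ten concentrations from 0.39 to 200 uM, 0.5% DMSO, in duplicate. Bidirectional fit versus DMSO.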

Assay [16] can be described thus: APR_HepG2_StressKinase_24hr: Apredica 24-hour HepG2 Assay for Stress Kinase (AID 2282922). Conditions: HepG2 stress kinase (phospho-c-Jun) imaging, actives raise or lower the signal. The method in brief: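 Read-out: phospho-c-Jun immunofluorescence (Cy3 secondary) quantified by high-content imaging at 20x, nuclei defined by Hoechst 33342. Human HepG2 liver cells dosed 24 hr, 0.39–200 uM, DMSO 0.5% v/v; gain or loss of signal fitted relative to DMSO.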

The nature of assay [17]: APR_HepG2_MitoMass_72hr: Apredica 72-hour HepG2 Assay for Mitochondrial Mass (AID 2282924).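 Note: MitoTracker Red CMXRos stain intensity per cell imaged as mitochondrial mass.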 Particulars: high-content imaging, actives raise or lower the signal. The essentials: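 Read-out: MitoTracker Red fluorescence intensity from automated imaging (20x, six fields per well) in human HepG2 liver cells. Dosing ran 72 hr, 0.39–200 uM, 0.5% DMSO; bidirectional curve fitting versus DMSO baseline.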

The nature of assay [18]: APR_HepG2_NuclearSize_72hr: Apredica 72-hour HepG2 Assay for Nuclear Size (AID 2282925). Particulars: high-content imaging, actives raise or lower the signal. The essentials: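 Read-out: nuclear diameter from Hoechst 33342 images (ArrayScan, 20x, six fields/well), via cell-cycle image analysis. HepG2 were dosed 0.39–200 uM for 72 hr in 0.5% DMSO. Bidirectional fit relative to DMSO.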

A short description of assay [19]: APR_HepG2_p53Act_24hr: Apredica 24-hour HepG2 Assay for p53 Activation (AID 2282913).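 Note: p53 protein immunofluorescence averaged per cell in HepG2 with Hoechst nuclei.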 Conditions: high-content imaging, actives raise or lower the signal. The method in brief:
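Following 24 hr dosing of HepG2 at 0.39–200 uM, the cells undergo formaldehyde fixation, Triton permeabilization and multiplexed antibody labeling that includes p53 (Cy5). Signal from the imaging is referenced to DMSO solvent controls.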

Assay [20] in a line: APR_HepG2_CellCycleArrest_72hr: Apredica 72-hour HepG2 Assay for Cell Cycle Arrest (AID 2282914). Particulars: high-content imaging, actives raise or lower the signal. The method in brief:
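Using multiplexed high-content imaging, HepG2 nuclei stained with Hoechst 33342 (2 ug/mL) were analysed for DNA content after fixation and permeabilization. Treatment lasted 72 hr across 0.39–200 uM in duplicate with final DMSO 0.5% v/v; DMSO served as negative control.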

A word on the AC50: it is the concentration at which the activity in the assay is half-maximal.

Inconclusive results are not listed. Activity calls are given as the source filed them. Rule for the calls, unless noted: active = hit-call score of the fitted dose curve at least 0.9, where 1 is the maximum; inactive = score below 0.9.

As for `FC(F)(F)C(F)(F)C(F)(F)C(F)(F)C(F)(F)C(F)(F)I`, in assay [1], the result was inactive.
Consider `S=P(N1CC1)(N1CC1)N1CC1`, for which, in [1], the result was inactive.
Take `COc1cc2c(c(OC)c1OC)-c1ccc(OC)c(=O)cc1[C@@H](NC(C)=O)CC2`: the call in assay [1], in [3], in assay [5], in assay [7], in [8] and in assay [11] was inactive. The compound was called inactive in assay [17] and in assay [18]. For the same compound, the concentration at half-maximal activity (AC50) is 0.0391 µM (active) in [2]; 0.0447 µM (active) in assay [4]; 0.0382 µM (active) in [6]; 0.0536 µM (active) in [9]; 0.0815 µM (active) in [10]; 0.0391 µM (active) in assay [12]. For the same compound, the AC50 in assay [13] was 0.0628 µM (active); in assay [14] it was 0.0797 µM (active); in assay [15] it was 0.0456 µM (active); in [16] it was 0.0391 µM (active).
For `CCCCCCCCCCCCCCO`, the compound was classed as inactive in [1], in assay [3], in assay [7], in [11], in assay [15] and in [16]. The result in [17] and in assay [18] was inactive. The AC50 in assay [2] is 162 µM (active); in assay [4], 98.1 µM (active); in [5], 107 µM (active); in [6], 99.3 µM (active); in assay [8], 106 µM (active); in assay [19], 95.8 µM (active). In addition, the concentration at half-maximal activity (AC50) is 106 µM (active) in [9]; 98.6 µM (active) in assay [10]; 90.9 µM (active) in [12]; 114 µM (active) in [13]; 101 µM (active) in [14].
`C[Si](C)(C)C(F)(F)C(F)(F)C(F)(F)F`: the call in [1] was inactive.
Turning to `CCCCC(CC)C(=O)OCCOCCOCCOC(=O)C(CC)CCCC` (stereo not given), the call in assay [1], in assay [2], in [3], in [4], in assay [5] and in assay [6] was inactive. The compound was called inactive in assay [7], in assay [8], in assay [19], in assay [10], in [11] and in [13]. Further, the compound was classed as inactive in assay [14], in assay [15], in assay [16], in assay [17] and in [18]. The concentration at half-maximal activity (AC50) in assay [20] is 79.2 µM (active); in assay [9], 89.8 µM (active); in assay [12] it was 91.2 µM (active).

Values taken from PubChem BioAssay (EPA / NIEHS).
